# Inconclusive results are not listed. Active and inactive are the calls of the source. Calls follow the shape of the dose curve; as a rule, active = well fitted cell-killing curve with a large enough effect in the repeat runs; inconclusive = weak or mixed curves, or effect the other way; inactive = no such curve, though single readings can be large or run the other way.
# Test: qHTS assay to identify small molecule antagonists of the glucocorticoid receptor (GR) signaling pathway - cell viability counter screen (AID 720693); also: nearly all actives have a fitted effect of over 55% in size
# Conditions: GR-bla HeLa viability, CellTiter-Glo luminescence, 18 h, with 5 nM dexamethasone present; series mostly up to 58.5 µM
# Excerpt: National Center for Advancing Translational Sciences [NCATS]
# NIH Chemical Genomics Center [NCGC]
# U.S. Environmental Protection Agency [EPA]
# National Institutes of Environmental Health Sciences [NIEHS]
# National Toxicology Program [NTP]
# U.S. Food and Drug Administration [FDA]
# The Glucocorticoid receptor (GR) is one of the members of the nuclear receptor family of ligand-dependent transcription factors. GR plays a critical role in carbohydrate, protein and lipid metabolisms and programmed cell death. CellSensor GR-bla HeLa cell line (Invitrogen) contains a beta-lactamase reporter gene under the control of the glucocorticoid response element stably integrated into HeLa cells, a cervical cancer cell line that expresses glucocorticoid receptor. The activation of the reporter gene under culture conditions can be detected by fluorescence intensity. This cell line has been used to screen the Tox21 10K compound library and to identify the compounds that inhibit the GR signaling. The cytotoxicity of the Tox21 compound library against the GR-bla HeLa cell line was tested in parallel by measuring the cell viability using CellTiter-Glo assay in the same wells.
# Tox21 Assay Protocol Summary:
# The GR-bla HeLa cells were dispensed at 1500 cells/5 ul/well in 1536-well black wall/clear bottom plates using a Multidrop Combi (ThermoFisher Scientific, Waltham, MA) dispenser. After the assay plates were incubated at a 37 C/5% CO2 incubator for 4 hours, 23 nL of compounds dissolved in DMSO, positive controls or DMSO only was transferred to the assay plate by a pintool station (Kalypsys, San Diego, CA), followed by addition of 1 uL of dexamethasone (5 nM, final concentration in the well). The plates were incubated at 37 C for 18 hours. After 1 uL of LiveBLAzerTM B/G FRET substrate was added using a Flying Reagent Dispenser (Aurora Discovery, San Diego, CA), the plates were incubated at room temperature (RT) for 2 hours, and fluorescence intensity was measured by an Envision plate reader (PerkinElmer, Shelton, CT). After measurement of bla assay, 3 ul CellTiter-Glo (Promega, Madison, WI) was added to measure the cytotoxicity and the plates were then incubated at RT for 30 min. The luminescence was measured using a ViewLux (Perkin Elmer) plate reader.
row,Compound,outcome
1,CC1=NN(c2ccc(S(=O)(=O)O)cc2)C(=O)C1,inactive
2,O=C(CCCCC(=O)Nc1c(I)cc(I)c(C(=O)O)c1I)Nc1c(I)cc(I)c(C(=O)O)c1I,inactive
3,CC1=C(C(=O)O)N2C(=O)[C@@H](NC(=O)[C@H](N)c3ccccc3)[C@H]2SC1,inactive
4,COc1nc(N)nc2nc[nH]c12,inactive
5,OCC1CCC(CO)CC1 (stereo not given),inactive
6,O=C1OCCO1,inactive
7,N[C@@H](Cc1ccc(O)cc1)C(=O)O,inactive
8,CC(=O)O[C@H]1C[C@@H]2CC[C@@]1(C)C2(C)C,inactive
9,C/C=C(\C)C(=O)OCCc1ccccc1,inactive
10,OC1OCCOC1O (stereo not given),inactive
11,CCC/C=C(\C=O)CC,inactive
12,O=C(O)CCCCCC(=O)O,inactive
13,Cc1ccc(N)cc1S(=O)(=O)O,inactive
14,CC(C)=CCC/C(C)=C/COC=O,inactive
15,O=C(O)c1cc2ccccc2nc1C(=O)O,inactive
16,CSc1cnccn1,inactive
17,CCCCOCC(C)O (stereo not given),inactive
18,C=CC/C=C/C,inactive
19,Cc1ccccc1C(N)=O,inactive
20,CCCCCCC1(C)CCC(=O)O1 (stereo not given),inactive

row,Compound,outcome
1,N#Cc1cscn1,inactive
2,CCCC(=O)Nc1ccc(OCC(O)CNC(C)C)c(C(C)=O)c1 (stereo not given),inactive
3,OCC1(CO)COCOC1,inactive
4,CCOCCOCC,inactive
5,CCOC(=O)CC1(C)OCC(C)O1 (stereo not given),inactive
6,C=C(C)[C@@H]1CC=C(C)CC1,inactive
7,CCCSSCCC,inactive
8,CCCCCC(C)O (stereo not given),inactive
9,CC12CCC(C1)C(C)(C)C2O (stereo not given),inactive
10,Cc1ncc([N+](=O)[O-])n1CC(C)O (stereo not given),inactive
11,CCCCCCCCCOC(=O)CCCCC(=O)OCCCCCCC,inactive
12,O=C1CCCCO1,inactive
13,N#CCC(=O)NN,inactive
14,CC(=O)C1C(=O)C=C(C)OC1=O (stereo not given),inactive
15,CC1(C)Cc2cccc(N)c2O1,inactive
16,CCCCOCCOC(=O)COc1ccc(Cl)cc1Cl,inactive
17,C=C(C)C1CC=C(C)C(=O)C1 (stereo not given),inactive
18,CCC(C)OC(C)CC (stereo not given),inactive
19,CC1(C)[C@H]2CC[C@](C)(C2)[C@H]1O,inactive
20,CC(=O)OC(C)=O,inactive

# Reference: PubChem BioAssay (Tox21)
